Screening results from PubChem.
The list is not random: actives were taken first. Their share in the collection is about 12%.
Sfp inh – qHTS Assay for Inhibitors of Bacillus subtilis Sfp phosphopantetheinyl transferase (PPTase); 4'-phosphopantetheinyl transferase ffp (Bacillus subtilis), Q9F4F7; Biochemical Sfp PPTase activity, qHTS; Potency, µM, most hits filed as inhibitors; actives 3.5% (n = 310,000); AID 1490, 2009;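 further: the enzyme is Sfp with the accession as filed and its product quenches rhodamine fluorescence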
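Fluorescence-quenching assay with 15 nM Sfp, 5 uM rhodamine-CoA and 12.5 uM BHQ-2-labelled ybbR peptide in pH 7.6 Hepes/MgCl2 buffer. Enzyme was pre-incubated with compound for 15 min at room temperature. Rate was taken from the 30-min fluorescence change (525/598 nm).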
HP1b binding inh – HTS for Inhibitors of HP1-beta Chromodomain Interactions with Methylated Histone Tails. Chromobox protein homolog 1 (Homo sapiens), P83916. AlphaScreen HP1-beta / biotin-H3K9me3 peptide binding. Potency, µM (series often up to 114 µM), usual class: inhibitors. actives 0.56% (n = 390,000). AID 540317, 2011; further: nearly all actives have a fitted effect of over 70% in size
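Compound inhibition of the preformed complex between 50 nM HP1-beta and 50 nM biotinylated H3K9me3 peptide was read by AlphaScreen. Buffer was PBS pH 7.4 with 0.01% Tween-20. Incubations ran 30 min at room temperature, with 10 ug/mL donor/acceptor beads.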
PLK1 PBD block – qHTS for Inhibitors of PLK1-PDB (polo-like kinase 1 - polo-box domain): Primary Screen | Serine/threonine-protein kinase PLK1 (Homo sapiens), P53350 | Plk1 PBD binding of FITC phosphopeptide, fluorescence polarization | Potency, µM, actives largely listed as inhibitors | actives 2.8% (n = 360,000) | AID 720504, 2013; further: series mostly up to about 57 µM; nearly all actives have a fitted effect of over 65% in size
G9a inh-1 – qHTS Assay for Inhibitors of Histone Lysine Methyltransferase G9a; G9a H3K9 monomethylation, AlphaScreen, 2 h; Potency, µM (highest dose often 102 µM), hits mostly inhibitors; actives 8.8% (n = 350,000); AID 504332, 2011; further: nearly all actives have a fitted effect of over 75% in size
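Compounds were preincubated with 20 nM G9a for 15 min, after which biotinylated H3K9 peptide (500 nM) and SAM (20 uM) started a 2 h room-temperature reaction. Monomethylated product was quantified by antibody-based AlphaScreen chemiluminescence.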
BAZ2B inh – qHTS Assay for Inhibitors of BAZ2B; Bromodomain adjacent to zinc finger domain protein 2B (Homo sapiens), Q9UIF8; AlphaScreen BAZ2B-H3K14Ac peptide displacement; Potency, µM (titrated, usually from 114 µM), most hits filed as inhibitors; actives 4.4% (n = 360,000); AID 504333, 2011; further: nearly all actives have a fitted effect of over 60% in size
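BAZ2B (50 nM) with biotin-H3(5-23)K14Ac peptide (50 nM) in PBS pH 7.4, 0.01% Tween-20, preformed 30 min, then compound 30 min at room temperature; top concentration 110uM. AlphaScreen streptavidin donor/nickel chelate acceptor beads (10 ug/mL final), 20 min dark, signal read.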
JMJD2A Tudor inh – qHTS Assay for Inhibitors of JMJD2A-Tudor Domain | Lysine-specific demethylase 4A (Homo sapiens), O75164 | Potency, µM (series often up to 114 µM), actives largely listed as inhibitors | actives 4.4% (n = 390,000) | AlphaScreen JMJD2A-Tudor / H3K4me3 peptide binding; further: nearly all actives have a fitted effect of over 50% in size
JMJD2E inh – Confirmation qHTS Assay for Inhibitors of Human Jumonji Domain Containing 2E (JMJD2E); actives 93% (n = 140); AID 2677, 2010; Potency, µM (highest dose often 56.8 µM), hits mostly inhibitors; shares compounds with JMJD2A Tudor inh; Recombinant JMJD2E, FDH-coupled NADH fluorescence (FDH is formaldehyde dehydrogenase)
FDH inh – Counterscreen for JMJD2E Inhibitors: qHTS Assay for Inhibitors of Formaldehyde Dehydrogenase (FDH). FDH enzyme assay, NADH fluorescence kinetic. Potency, µM (series often up to 56.7 µM), actives largely listed as inhibitors. AID 2680, 2010. shares compounds with JMJD2A Tudor inh. actives 10% (n = 140)
G9a inh-2 – qHTS Assay for Inhibitors of Histone Lysine Methyltransferase G9a: Hit Confirmation | Potency, µM, hits mostly inhibitors | actives 89% (n = 370) | G9a H3K9 monomethylation, AlphaScreen, 2 h | shares compounds with JMJD2A Tudor inh; further: nearly all actives have a fitted effect of over 65% in size
Numbers stand for hits; . = inactive; ? = inconclusive; / = no result shown; [ ] = another dose, or the depositor's remark. The call rests on the fitted dose curve; in most records, active means well fitted curve in the direction sought with a large enough effect; inconclusive means small, poorly fitted or top-dose-only effect, or another doubt; inactive means no such curve, though single readings can be large; an effect the other way counts as inactive or inconclusive.

SMILES	Sfp inh	HP1b binding inh	PLK1 PBD block	G9a inh-1	BAZ2B inh	JMJD2A Tudor inh	G9a inh-2	others
N#Cc1cccc(-c2nc(NCc3cccnc3)c3ccccc3n2)c1	.	/	/	.[0.501 µM]	/	/	/
O=S(=O)(c1ccc2c(c1)OCCO2)N1CCN(S(=O)(=O)c2c(F)ccc(O)c2F)CC1	/	/	/	/	/	.	/
O=C(Nc1sc2c(c1C(=O)Nc1cccc(Cl)c1)CCCC2)c1cccs1	/	.	/	1.6µM	.	71µM	4.1
CCN(Cc1ccncc1)Cc1c(O)ccc2ccccc12	.	?	2.7µM	1.4µM	.	79µM	0.36
CC(=O)OCCNc1cc(SC(C)C)c2nonc2c1[N+](=O)[O-]	.	.	.	.	?	.	/
O=C(Nc1ccc(N2CCCCCC2)cc1)c1ccccc1Cl	.	35µM	.	2.5µM	28µM	32µM	7.1
O=C(CC1c2ccccc2Oc2ccccc21)N1CCN(c2ccccn2)CC1	.	.	.	.[0.0925 µM]	.	.	/
COC(=O)c1ccccc1NC(=O)CSc1nc2sc3c(c2c(=O)[nH]1)CCCC3	/	?	/	?	?	56µM	4.1
COc1ccc(Cc2c(-c3ccco3)nc3c(C)cc(Br)cn23)c(C)c1	/	/	.	/	/	/	/
Cc1ccc(N2CN(CCc3ccccc3)CNC2=S)cc1	.	.	.	/	.	.	/
COc1ccc(CNC(=O)c2ccc3nc(C(C)C)oc3c2)cc1OC	/	.	/	.	.	.	/
CCN(CC)c1ccc(NC(=O)c2cncc(Br)c2)cc1	.	?	.	?	35µM	50µM	3.5
COC(=O)c1ccc(CSc2nnc(SCc3ccc(C(=O)OC)o3)s2)o1	.	.	.	.	.	.	/
CC(C)CN(CCNC(=O)CC1Oc2ccccc2NC1=O)CC(C)C (stereo unspecified)	.	.	.	?	.	.	/
CCCn1cnc2cc(NCc3ccc(OC)cc3OC)ccc21	/	.	/	2.8µM	40µM	?	5.8
Cc1ccc(N2C(=O)CC(Sc3ncn[nH]3)C2=O)cc1C (stereo unspecified)	50µM	.	30µM	2µM	?	10µM	/	JMJD2E inh=7.1µM;FDH inh=0.22µM
c1csc(Cc2nn3c(-c4n[nH]c5c4CCC5)nnc3s2)c1	.	.	2.7µM	?	?	?	13
CCn1c(SCC(=O)Nc2ccc3c(c2)OCCO3)nnc1-c1ccco1	.	.	.	.[12.7 µM]	.	.	/
CCOC(=O)C1CCCN(CC(=O)NC2CC2)C1 (stereo unspecified)	.	18µM	.	1.6µM	32µM	5µM	45
CCOC(=S)SCc1cn2ccc(C)cc2n1	.	.	.	.	.	.	/
Oc1ccc2ccccc2c1CN1CCOCC1	.	?	27µM	0.35µM	.	?	0.8
CC(C)N1CCc2c(sc(NC(=O)c3ccc(S(=O)(=O)N(C)C4CCCCC4)cc3)c2C(N)=O)C1	/	.	/	.	.	?	/
